According to PubChem BioAssay AID731 (The Scripps Research Institute Molecular Screening Center, 2007):
Screen size: about 200,000 compounds; about 520 (0.26%) were called active. Shown is part of a subset that was picked to be rich in actives. A number with no mark means an inactive call. Cut-off read from the data, not from the text of the source: active = activation above about 23%; inactive = the rest.

target: Peroxisome proliferator-activated receptor gamma (Homo sapiens) (UniProt P37231); assay: enhancers of SRC-3 binding to PPARgamma – biochemical, primary screen (AID 731); conditions: biochemical PPARgamma/SRC-3 coactivator recruitment assay; at 8 µM; hits give high values;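 note: 0% = DMSO and 100% = reference agonist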
Sequence (P37231 whole entry, looked up): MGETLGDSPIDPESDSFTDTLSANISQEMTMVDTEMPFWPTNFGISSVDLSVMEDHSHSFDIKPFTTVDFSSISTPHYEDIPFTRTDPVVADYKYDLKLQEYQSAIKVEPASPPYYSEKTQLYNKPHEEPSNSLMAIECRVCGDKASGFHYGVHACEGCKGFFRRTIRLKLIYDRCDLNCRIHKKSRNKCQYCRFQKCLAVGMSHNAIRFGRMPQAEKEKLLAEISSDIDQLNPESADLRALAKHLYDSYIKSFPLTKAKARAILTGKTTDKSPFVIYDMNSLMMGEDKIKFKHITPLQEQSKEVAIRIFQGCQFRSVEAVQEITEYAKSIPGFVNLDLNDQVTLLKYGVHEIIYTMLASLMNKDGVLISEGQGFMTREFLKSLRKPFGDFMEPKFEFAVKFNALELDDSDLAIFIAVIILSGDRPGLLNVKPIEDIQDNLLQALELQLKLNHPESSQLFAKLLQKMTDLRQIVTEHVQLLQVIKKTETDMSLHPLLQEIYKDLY

Compound	activation
NS(=O)(=O)c1ccc(NC(=O)COC(=O)CCc2c[nH]c3ccccc23)cc1	1.02%
COc1cccc(-n2c(=S)sc3c(=O)n(-c4ccccc4OC)c(SCC4OCCO4)nc32)c1	-1.02%
NS(=O)(=O)c1cc(C(=O)NCCOc2ccccc2)c(Cl)cc1Cl	-1.64%
O=C(COC(=O)/C(=C/c1cccs1)c1cccs1)NCc1ccccc1Cl	3.76%
O=C(CN1C(=O)NC2(CCCC2)C1=O)Nc1ccc(F)c(F)c1F	0.63%
O=C1C2C3C=CC(C4CC34)C2C(=O)N1c1nccs1 (stereo not given)	-3%
NNC(=O)C1CC(O)CN1S(=O)(=O)c1ccc(Cl)cc1 (stereo not given)	8.66%
O=C(CCc1nnc(CCCCc2ccccc2)o1)NC(c1cccnc1)C(F)(F)F (stereo not given)	0.98%
Cc1cc[n+](-c2[nH]c(=O)sc2/C=N/NC(=O)c2ccccc2[O-])cc1C	1.17%
O=S(=O)(c1ccc(F)cc1)N1CCN(C(=S)NC2CCCC2)CC1	1.45%
COc1cc(C(=S)N2CCOCC2)cc(OC)c1OC(=O)c1cc([N+](=O)[O-])cc([N+](=O)[O-])c1	1.22%
Cc1nc2ccccn2c1C(=O)NN=C1CCN(C)CC1	-4.87%
COc1cccc(NC(=O)Cn2c3ccccc3c3nc4n(c(=O)c32)CCS4)c1	3.77%
CN1CCN(C(=O)/C(=C\c2cccs2)NC(=O)c2cccs2)CC1	-1.89%
CC(C)NC(=O)CSc1ccccc1C(=O)NCc1ccc2c(c1)OCO2	-3.43%
CC(=O)c1sc2nc(SCC(=O)N3CCCCC3)[nH]c(=O)c2c1C	32.9% (active)
Cc1cc(O)c(NC(=O)c2ccc(C)c([N+](=O)[O-])c2)cc1C	-0.67%
CC(=O)N1CC(C)c2scc(C)[n+]2-c2ccccc21 (stereo not given)	0.84%
O=C(Cn1c(N2CCN(C/C=C/c3ccccc3)CC2)nc2ccccc21)c1ccccc1	6.67%
COC(C(=O)NCc1ccccc1C)c1ccccc1 (stereo not given)	-1.48%

Compound	activation
N#Cc1ccccc1Sc1ccccc1C(=O)OCC(=O)NC1CCCCC1	-1.17%
CCN(CC)S(=O)(=O)c1ccc(Cl)c(C(=O)NC(C)C(c2cccs2)N2CCCC2)c1 (stereo not given)	5.06%
Cc1ccc(-c2cc(C(=O)N/N=C/C=C/c3ccccc3)n[nH]2)o1	-0.56%
O=C(/C=C/c1ccc(Cl)cc1Cl)NCc1ccco1	-0.09%
CCn1nc(C)c(CN2CCN(Cc3ccc(OC)c(C)c3C)C(CCO)C2)c1C (stereo not given)	-0.59%
CC(=O)NS(=O)(=O)c1ccc(NC(=O)C2C3C=CC(C3)C2C(=O)O)cc1 (stereo not given)	0.92%
COc1ccc(OCC(=O)Nc2ccc(N3CCC(C)CC3)cc2)cc1	1.65%
CCC(C)N(C)C1CCN(C(=S)Nc2ccc(OC)cc2)CC1 (stereo not given)	-0.62%
CCN(CC)CCCNC(=O)CCc1ccccc1	4%
CCN(CCCNC(=O)CSc1cc(=O)n(C)c2cc(Cl)ccc12)Cc1ccccc1	42.4% (active)
CCOC(=O)CNC(=O)CSc1ccc2nnc(-c3cccnc3)n2n1	-2.1%
COCCNC(=O)CCCn1c(=O)c2ccccc2n(Cc2cccc([N+](=O)[O-])c2)c1=O	2.44%
COC(C(=O)Nc1ccc(C(C)=O)cc1)c1ccccc1 (stereo not given)	-2.12%
COc1cc(C)c(S(=O)(=O)N2CCOCC2)c(C)c1C	-6.91%
CCOC(=O)C1CCN(C(=O)CSc2cc(=O)n(C)c3ccccc23)CC1	63.4% (active)
Cc1cc(C)nc(NC(=O)c2cccc([N+](=O)[O-])c2)c1	2.34%
CCOC(=O)c1ccc(COC(=O)CCc2nc(-c3ccccc3)c(-c3ccccc3)o2)cc1	-0.63%
Brc1ccc(C2CC(c3ccccc3)=Nc3ccccc3N2)cc1 (stereo not given)	0.93%
Cc1ccc(C2C3=C(Nc4[nH]n(-c5ccccc5)c(=O)c42)c2ccccc2C3=O)cc1 (stereo not given)	1.23%
Cc1cccc2cc(C#N)c(N3CCCC3)nc12	-13.8%

Compound	activation
CC(C)Cn1c(N2CCN(C(=O)/C=C/c3ccccc3)CC2)nc2ccccc21	9.26%
CCc1nnc(NS(=O)(=O)c2ccc(NC(=S)NC(=O)c3cccs3)cc2)s1	2.44%
Cc1ccccc1-c1n[nH]c(=S)n1C	2.22%
Cc1ccc(C(=O)N/C(=C\c2ccco2)C(=O)N2CCSCC2)cc1C	-0.93%
Cn1c(-c2sccc2OCc2cccc(C(F)(F)F)c2)n[nH]c1=S	4.56%
CC(=O)Oc1ccc2c(C)c(CC(C)O)c(=O)oc2c1 (stereo not given)	-4.46%
CCOC(=O)C1CCN(C(=O)c2ccccc2N(C)S(=O)(=O)c2ccccc2)CC1	0.82%
CCCOc1ccc(N/C=C/C(=O)C(C)(C)C)cc1	0.22%
CCc1nnc(NS(=O)(=O)c2ccc(NC(=S)NC(=O)/C=C/c3cccs3)cc2)s1	22.6% (active)
CCOC(=O)c1sc(-c2cccc([N+](=O)[O-])c2)cc1N	10%
Cc1cccc(NC(=O)c2cc([N+](=O)[O-])ccc2N2CCN(C)CC2)c1	4.61%
COc1ccc(N2C(=O)CC(SC(C)C)C2=O)cc1 (stereo not given)	-1.07%
O=C(NCc1ccccc1)C1=C[C@@H](C2CCCCC2)C[C@@H](OCc2ccc(CO)cc2)O1	-1.47%
CCc1ccc(NC(=O)C(=O)N/N=C(\C)CC(=O)NCCOC)cc1	0.12%
CC(=O)c1ccc(S(=O)(=O)N2CCN(c3nc4c(C)c(C)ccc4cc3C#N)CC2)cc1	56.6% (active)
O=C(/C=C/Nc1ccccc1OC(F)(F)F)C(F)(F)F	1.89%
CCn1c(=O)cc(SCC(=O)NCc2ccc3c(c2)OCO3)c2ccccc21	31.8% (active)
COc1cc(/C=C/C2=CC(C)(C)NC(=S)N2)cc(OC)c1OC	-3.19%
Cc1ccc(CN(C)CC(=O)Nc2cccc([N+](=O)[O-])c2)o1	-1.37%
CCc1cc(C(=O)OC)c(NC(=O)CC2Sc3ccc(C(F)(F)F)cc3NC2=O)s1 (stereo not given)	-4.95%
